Measurements from PubChem BioAssay AID623911 (Vanderbilt High Throughput Screening Facility, 2012).
Among all 2,100 compounds or so, about 770 (37%) were called active.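 How the source made its calls: active means by-eye trace score of 1 for enhancers or -1 for inhibitors, so actives lie on both sides (some results past the limit were not filed as active); inactive means score 0, or 3 fluorescent, or 4 baseline rise.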 This is one part of the list.

Each molecule was assayed against G protein-activated inward rectifier potassium channel 2 (Homo sapiens) + G protein-activated inward rectifier potassium channel 1 (Homo sapiens) (UniProt P48051+P48549) (assay: GIRK1/2 thallium flux modulators, retest, confirmation, cell-based, HEK293 rmGlu8/hGIRK1/2, FluoZin-2 (AID 623911)). Settings: HEK293 rmGlu8/hGIRK1/2, thallium flux FluoZin-2; actives lie on both sides; glutamate co-added at its EC20 level.
Sequence of G protein-activated inward rectifier potassium channel 2 (Homo sapiens) + G protein-activated inward rectifier potassium channel 1 (Homo sapiens) (P48051 whole entry, looked up): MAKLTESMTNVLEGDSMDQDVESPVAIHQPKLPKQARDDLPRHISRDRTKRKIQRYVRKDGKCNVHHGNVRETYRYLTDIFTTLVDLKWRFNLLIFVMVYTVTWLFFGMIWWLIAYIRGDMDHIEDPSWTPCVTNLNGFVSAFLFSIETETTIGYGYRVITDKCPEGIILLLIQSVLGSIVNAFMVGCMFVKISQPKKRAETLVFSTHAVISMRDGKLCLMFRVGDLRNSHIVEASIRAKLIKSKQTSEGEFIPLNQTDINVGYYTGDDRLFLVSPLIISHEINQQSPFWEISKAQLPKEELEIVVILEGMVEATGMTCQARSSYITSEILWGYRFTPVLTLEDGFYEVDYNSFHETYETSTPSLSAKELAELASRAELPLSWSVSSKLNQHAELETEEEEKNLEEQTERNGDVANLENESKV
Sequence of G protein-activated inward rectifier potassium channel 2 (Homo sapiens) + G protein-activated inward rectifier potassium channel 1 (Homo sapiens) (P48549 whole entry, looked up): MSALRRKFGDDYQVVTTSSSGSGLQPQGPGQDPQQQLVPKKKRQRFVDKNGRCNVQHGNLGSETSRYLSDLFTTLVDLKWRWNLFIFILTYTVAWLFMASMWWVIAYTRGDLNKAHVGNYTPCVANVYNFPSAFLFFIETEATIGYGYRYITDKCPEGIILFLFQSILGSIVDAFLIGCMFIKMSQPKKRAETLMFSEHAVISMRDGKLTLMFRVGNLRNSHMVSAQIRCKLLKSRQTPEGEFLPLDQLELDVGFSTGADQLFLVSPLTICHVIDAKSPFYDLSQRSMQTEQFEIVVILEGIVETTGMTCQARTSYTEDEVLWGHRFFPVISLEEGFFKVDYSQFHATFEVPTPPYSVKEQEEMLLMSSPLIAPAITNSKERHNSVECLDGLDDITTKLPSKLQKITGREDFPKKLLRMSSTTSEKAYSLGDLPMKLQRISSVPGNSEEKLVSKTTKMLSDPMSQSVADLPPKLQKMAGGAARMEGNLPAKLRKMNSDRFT

Manual score, active:
Cc1sc2ncnc(N(C)Cc3cccs3)c2c1C -1
CNC(=S)N/N=C1\C(=O)c2cccc3cccc1c23 1
Fc1ccc2nc(-c3ccccc3)nc(SCc3nnc(-c4ccccc4)o3)c2c1 1
CC12CCC(C(=O)N(CSC(=S)N/N=C\c3ccccc3)C1=O)C2(C)C (centres undefined) 1
Cc1ccc(Cl)cc1NC(=S)NCc1cccn1C 1
CCN(CC)c1cnn(C/C(=N\OC)c2ccc(Cl)cc2)c(=O)c1Br -1
O=C(Nc1nnc(-c2ccccc2Cl)o1)c1nc2ccccc2s1 1
CCc1cccc(CC)c1-n1c(SCC(=O)N2CCc3ccccc3C2)nnc1-c1cccnc1 -1
FC(F)(F)c1cnc(NNC(=S)Nc2ccccc2Cl)c(Cl)c1 1
Cc1ccc2cccc(S(=O)(=O)N3CCN(c4ccccc4F)CC3)c2n1 -1
CSc1nc(-c2ccccc2)[nH]c(=S)c1C(C)=O 1
Cc1onc(-c2c(F)cccc2Cl)c1C(=O)OCn1nnc2ccccc2c1=O -1
O=C(Nc1nc(-c2ccccc2)c(-c2ccccc2)o1)c1ccc(F)cc1 1
COc1ccc(C(=O)NC(=S)NCCO)cc1Br 1
COc1ccc(NC(=O)CSc2nc3ccccc3c(=O)n2CCCN2CCCCC2)c(OC)c1 -1
c1ccc2c(c1)oc1c(N3CCN(Cc4ccc5c(c4)OCO5)CC3)ncnc12 -1
CCc1nc(SCC(=O)N2CC(=O)Nc3ccccc32)c2c(C)c(C)sc2n1 1
COc1ccc2c(c1)Sc1ccccc1N2CCN(C)C -1
O=C(Nc1nnc(-c2ccc(Cl)cc2)o1)c1ccccc1Br 1
CCc1ccc(/C=C/C(=O)C2C(=O)c3ccccc3C2=O)cc1 1
COc1ccc(CCNC(=O)CSc2nnc(-c3ccc(F)cc3)c3ccccc23)cc1OC -1
CC12CC3CC(C)(C1)CC(C(=O)NC(=S)N1CCCCC1)(C3)C2 1
CC12CC3(C)CC(C)(C1)CC(C(=O)NC(=S)N1CCOCC1)(C2)C3 1
CCCn1c(=N)n(CC(O)COc2cccc(C)c2)c2ccccc21 (centres undefined) -1
O=C(Oc1c(Cl)cc(Cl)c2cccnc12)c1ccco1 1
Cc1ccc(/C=C/C(=O)c2ccccc(=O)c2O)cc1C 1
CCCCCC(=O)NC(=S)NNC(=O)c1ccc([N+](=O)[O-])cc1 1
O=C(CCSCc1cccc(Cl)c1)NCCc1ccc(Cl)cc1 1
COc1cccc(/C=N/n2c(-c3cccs3)n[nH]c2=S)c1 1
CCOC(=O)C1CCCN(c2nc(C)nc3c2oc2ccccc23)C1 (centres undefined) -1
COc1cccc(CNc2nc3ccccc3n2CCN2CCCCC2)c1OC -1
OC(c1ccccc1)C1CN(Cc2ccccc2)CCC1(O)c1ccccc1 (centres undefined) -1
Cc1ccc([N+](=O)[O-])cc1NC(=S)NC(=O)c1ccco1 1
CC(C)n1cc(NC(=O)c2cc(-c3ccccc3)on2)cn1 1
Cc1sc2nc(C(C)C)nc(SCC(=O)N3c4ccccc4CC3C)c2c1C (centres undefined) 1

Manual score, inactive:
CC1CCc2c(sc(NC(=O)C(=O)NCc3ccco3)c2C#N)C1 (centres undefined) 0
C/C(=N\NC(=O)c1csc(C)c1C)c1ccc(Cl)s1 0
Cc1cc(C)nc(Sc2ncnc3sc4c(c23)CCC4)n1 0
CCOC(=O)C(CC)n1cnc2c(nnn2-c2ccc(OC)cc2)c1=O (centres undefined) 0
COC(=O)c1c(NC(=O)Cc2cccs2)sc(C(=O)NC2CCCCC2)c1C 0
N#Cc1ccsc1NC(=O)CN1CCN(c2ccc(O)cc2)CC1 0
O=C(O)C1C2C=CC(C2)C1C(=O)NCCc1cccc(Cl)c1 (centres undefined) 0.5
COc1ccc2[nH]c(C)c(C(=O)CN3CC(C)OC(C)C3)c2c1 (centres undefined) 0
CN(C1CCCCC1)S(=O)(=O)c1ccc(NC(=S)NC(=O)c2cccs2)cc1 0
O=C(CSc1nc(O)cc(=O)n1-c1ccccc1)N1CCCCC1 0
CC1=NN(c2ccccc2)C(=O)/C1=C\c1c(C)[nH]n(-c2ccccc2)c1=O 0
Fc1cccc2sc(Nc3nc4cc5c(cc4s3)OCO5)nc12 0
O=C(NC(=S)Nc1ccccn1)c1cc(-c2ccccc2)nc2ccccc12 0.5
O=C(CSc1nc2ccccc2c(=O)n1CC1CCCO1)N1CCN(c2ccccc2)CC1 (centres undefined) 0
Oc1ccc2ccccc2c1N=Nc1ccccn1 0
CCN(CC)C(=O)CSc1ncnc2sc(-c3ccccc3)cc12 0
O=C(Nc1nncs1)c1ccccc1NS(=O)(=O)c1cccs1 0
Cc1ccc2c(CC(=O)NC3CCCc4ccccc43)coc2c1 (centres undefined) 0
CN(C)CCNc1ncnc2c1cnn2-c1ccc(Cl)cc1 0
COc1cccc(C(=O)NC(=S)Nc2ccc([N+](=O)[O-])cc2C)c1 0
O=C(OCCN1C(=O)c2cccc3c(N4CCOCC4)ccc(c23)C1=O)c1cccc(Cl)c1 3
CCc1cc(C(=O)NNC(=S)Nc2ccccc2C)cs1 0
O=C(CC(=O)c1cc(Cl)ccc1O)c1ccccc1 0
CC1CCCCN1CC(=O)Nc1ccc(Oc2ccccc2)cc1 (centres undefined) 0
CC1=C(C(=O)Nc2cccnc2)C(c2ccc3c(c2)OCO3)C2=C(CCCC2=O)N1 (centres undefined) -0.5
O=C(N/N=C/c1ccc2cccc(OCc3ccccc3)c2n1)c1ccc(Br)cc1 0.5
Clc1ccccc1-c1nn2c(COc3ccccc3)nnc2s1 0
N#CC(C#N)=C1C=C2C=C(N3CCCCC3)CCC2CC1 (centres undefined) 3
COC(=O)c1ccc(Cl)c(NC(=O)CN2CCN(C)CC2)c1 0
COc1ccc(OC)c(S(=O)(=O)N(C)CC(=O)N2CCN(c3ccccc3F)CC2)c1 0
CCCCC(=O)Nc1ncc2c(n1)CC(C)(C)CC2=O 0
Cc1ccccc1-n1c(SCc2ccccn2)nc2n[nH]c(C)c2c1=N 0
COC(=O)c1c(NC(=S)Nc2ccc(F)cc2[N+](=O)[O-])sc2c1CCCCC2 0
CC/C(=N\NC(=S)Nc1cc(C)ccc1C)c1ccc(OC(F)F)cc1 0
CCc1nc(SCc2ccc(F)cc2)[nH]c(=O)c1C#N 3
CS(=O)(=O)N(CC(=O)NCc1ccco1)c1ccc(Cl)c(C(F)(F)F)c1 0
COC(=O)c1c(NS(=O)(=O)c2ccc(C)cc2)sc2c1CCC(C)C2 (centres undefined) 0
CCc1c(C)sc(NC(=O)CCc2ccc(OC)cc2)c1C(N)=O 0
CCOC(=O)/C(=C\C=C1/Sc2cc(OCC)c(OCC)cc2N1CC)C(C)=O 3
Cc1ccc(N=Cc2cc3c(cc2O)OC(N)=C(C#N)C3c2ccccc2)cc1 (centres undefined) 0
Cc1ccc(NC2CC(=O)N(CCc3ccccc3)C2=O)cc1 (centres undefined) 0
Cc1nnc2n(C3CCCCC3)c(=O)c3c4c(sc3n12)COC(C)(C)C4 0
CCOn1c(=O)c(-c2cccs2)[n+]([O-])c2ccccc21 3
CCOC(=O)C1CCN(C(=O)NC23CC4CC(CC(C4)C2)C3)CC1 0
CCOc1ccc(-c2nc(-c3cccnc3)no2)cc1OCC 0
Fc1cccc2sc(Nc3nc4ccccc4s3)nc12 0
COc1cc(OC)cc(-c2nnc(Nc3nc4c(F)cccc4s3)o2)c1 0
Cn1c(=O)c2c(nc(-n3ccnc3)n2Cc2ccccc2)n(C)c1=O 0
O=c1c2ccc(Cl)cc2[nH]c(=S)n1CCC1=CCCCC1 0
O=C(COc1ccc(Br)cc1Cl)NC(=S)N1CCc2ccccc21 0.5
O=C(Cc1csc(Nc2nc(=S)[nH]c3ccccc23)n1)NCc1ccccc1Cl 0
CCCCCNc1nc(-c2ccccc2)cs1 0
c1cn(CC2(Cn3ccnc3)COC2)cn1 0
COC(=O)C(C)Sc1nc2c(c(=O)n(C)c(=O)n2C)n1Cc1cccc(C)c1 (centres undefined) 0
CCCCN(CCCC)S(=O)(=O)c1ccc(NC(=O)c2ccc([N+](=O)[O-])cc2Cl)cc1 0
C/C(=N\NC(=S)Nc1cccc(C)c1)c1cccc(N)c1 0
CC1CN(C(=O)C2CCCCC2)C(C)CN1C(=O)C1CCCCC1 (centres undefined) 0
Clc1ccc(Cl)c(OCc2cc(-c3ccccc3Cl)on2)c1 0
O=C(NC(=S)Nc1ccccc1N1CCCCC1)c1ccco1 0
O=C(c1cc(-c2ccccc2)on1)N1CCCC1 0
CC(O)c1nc2ccccc2n1C1CCCCC1 (centres undefined) 0
O=C(NC(=S)Nc1nc2c(s1)CCCC2)c1ccc(C(=O)c2ccccc2)cc1 0
CC1CCCC(n2c(=S)[nH]c3ccccc3c2=O)C1C (centres undefined) 3
CC(NC(=O)COc1ccccc1)C(=O)NC1=NCCS1 (centres undefined) 0
CCCOC(=O)c1ccc(-c2c(C)noc2-c2ccc(OC)cc2O)o1 0
CC(C)c1ccc(-c2noc(C3CCCN(S(C)(=O)=O)C3)n2)cc1 (centres undefined) 0
COC(=O)c1ccccc1NC(=S)NC(=O)COc1ccc(C)cc1 0
CCCC(=O)n1nc(-c2ccccc2)nc1N 0
CC(=O)Nc1cccc2c1C(=O)N(c1cccc(C)c1)C2=O 0
